Reference: PubChem BioAssay (NCI)
Compounds without any hit were thinned out: in the full panel of roughly 79,000, 15% have a hit. Activity calls are given as the source filed them. Rule as the data show it: active = growth inhibition above about 70%; inactive = the rest.

How the values were obtained:
[1] = NCI Yeast Anticancer Drug Screen. Data for the rad50 strain (AID 155);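 also: 0% = growth of vehicle-only cultures of the same strain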; details: S. cerevisiae rad50 strain growth inhibition, active compounds read high
How it was run: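 Relative growth inhibition (compound vs vehicle) was measured in yeast with a defined repair-gene alteration.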

[2] = NCI Yeast Anticancer Drug Screen. Data for the mec2-1 strain (AID 157); details: S. cerevisiae mec2-1 strain, active compounds read high
How it was run: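 Mutant yeast (mec2-1) grown with compound; growth inhibition relative to vehicle control reported.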

[3] = NCI Yeast Anticancer Drug Screen. Data for the sgs1 mgt1 strain (AID 161);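 also: 0% = growth of cultures given vehicle only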; details: S. cerevisiae sgs1 mgt1 strain, active compounds read high
How it was run: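 Compounds are added to genetically altered yeast, and growth is compared with cultures given vehicle alone to give percent inhibition.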

[4] = NCI Yeast Anticancer Drug Screen. Data for the cln2 rad14 strain (AID 165);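 also: 0% = growth equal to vehicle treated cultures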; details: S. cerevisiae cln2 rad14 strain, active compounds read high
How it was run: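 Readout is yeast growth inhibition versus vehicle-treated controls, using a strain with cln2 and rad14 alterations exposed to compound.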

[5] = NCI Yeast Anticancer Drug Screen. Data for the bub3 strain (AID 167); details: S. cerevisiae bub3 mutant strain, active compounds read high
How it was run: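 Screening used yeast with an engineered genetic alteration affecting cell cycle control. Compound-exposed cultures were compared with vehicle cultures, and reduced growth was taken as inhibition.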

[6] = NCI Yeast Anticancer Drug Screen. Data for the mlh1 rad18 strain (AID 175); details: S. cerevisiae mlh1 rad18 strain growth inhibition, active compounds read high
How it was run: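 Genetically defined yeast (DNA repair-deficient) exposed to compounds; growth inhibition determined relative to vehicle.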

[7] = at 5.0 µM (retest, dose inferred, filed as 0.5)
[8] = at 50.0 µM (retest, dose inferred, filed as 5.0)

Measured: growth inhibition

COc1cc2c(cc1C(C)C)CCC1C(C)(C#N)CCCC21C (configuration not stated)
active: [4]; at 50.0 µM 80.1% | [6]; at 50.0 µM 88.8%
inactive: [1]; [7] -6% | [1]; [8] -21% | [1]; at 50.0 µM 34.4% | [2]; [7] 3% | [2]; [8] -11% | [2]; at 50.0 µM 46.5% | [3]; [7] -11% | [3]; [8] -29% | [3]; at 50.0 µM 47.5% | [4]; [7] 1% | [4]; [8] -22% | [5]; [7] 0% | [5]; [8] -10% | [5]; at 50.0 µM 45.1% | [6]; [7] -3% | [6]; [8] -29%

CCCCCCNC(=S)N/N=C(\C)c1ccccn1
active: [1]; [7] 72% | [1]; [8] 99% | [1]; at 50.0 µM 76.3% | [2]; [7] 86% | [2]; [8] 99% | [2]; at 50.0 µM 85.7% | [3]; [8] 99% | [3]; at 50.0 µM 90% | [4]; [7] 90% | [4]; [8] 95% | [4]; at 50.0 µM 90.3% | [5]; [7] 98% | [5]; [8] 99% | [5]; at 50.0 µM 90.5% | [6]; [7] 97% | [6]; [8] 93% | [6]; at 50.0 µM 91.2%
inactive: [3]; [7] 63%

CC(C)NC(=O)CN1C(=O)NC(C)(c2ccccc2)C1=O (configuration not stated)
inactive: [1]; [7] -4% | [1]; [8] -1% | [2]; [7] 6% | [2]; [8] 8% | [2]; at 50.0 µM 67% | [3]; [7] -4% | [3]; [8] 11% | [3]; at 50.0 µM 53.5% | [4]; [7] 2% | [4]; [8] -3% | [5]; [7] -3% | [5]; [8] 1% | [6]; [7] 11% | [6]; [8] 13%
active: [1]; at 50.0 µM 75.5% | [4]; at 50.0 µM 90.8% | [5]; at 50.0 µM 79.2% | [6]; at 50.0 µM 70.3%

CCCCCCCCNc1ncnc2c1cnn2C
active: [2]; [8] 83% | [3]; [8] 85% | [4]; at 50.0 µM 98.8% | [5]; [8] 87% | [5]; at 50.0 µM 97.8% | [6]; [8] 86%
inactive: [1]; [7] -2% | [1]; [8] 69% | [1]; at 50.0 µM 48.6% | [2]; [7] 4% | [2]; at 50.0 µM 43% | [3]; [7] -2% | [3]; at 50.0 µM 54.8% | [4]; [7] -9% | [4]; [8] 61% | [5]; [7] 1% | [6]; [7] 18% | [6]; at 50.0 µM 49.9%

CCSc1nnc(CSc2nc(-c3ccccc3)c(-c3ccccc3)[nH]2)n1-c1ccccc1
active: [1]; at 50.0 µM 79.1% | [3]; at 50.0 µM 76.7% | [4]; at 50.0 µM 74.5%
inactive: [1]; [7] 35% | [1]; [8] 35% | [2]; [7] 30% | [2]; [8] 30% | [2]; at 50.0 µM 68.7% | [3]; [7] 32% | [3]; [8] 32% | [4]; [7] 26% | [4]; [8] 26% | [5]; [7] 25% | [5]; [8] 25% | [5]; at 50.0 µM 63.9% | [6]; [7] 28% | [6]; [8] 28% | [6]; at 50.0 µM 62.5%

Cc1ccc(C)c2[nH]c(-c3ccccc3)cc12
inactive: [1]; [7] -1% | [2]; [7] -37% | [3]; [7] 0% | [4]; [7] 0% | [5]; [7] -5% | [6]; [7] -1%
active: [1]; [8] 99% | [1]; at 50.0 µM 99.3% | [2]; [8] 99% | [2]; at 50.0 µM 99.2% | [3]; [8] 99% | [3]; at 50.0 µM 99.3% | [4]; [8] 99% | [4]; at 50.0 µM 99.1% | [5]; [8] 99% | [5]; at 50.0 µM 99.2% | [6]; [8] 99% | [6]; at 50.0 µM 99.2%

CCCCCCCCCC(=O)CC(=O)c1c(O)cccc1O
inactive: [1]; [7] 33% | [2]; [7] 20% | [3]; [7] 52% | [4]; [7] 22% | [5]; [7] 42% | [6]; [7] 40%
active: [1]; [8] 83% | [1]; at 50.0 µM 86% | [2]; [8] 92% | [2]; at 50.0 µM 90.3% | [3]; [8] 96% | [3]; at 50.0 µM 90.5% | [4]; [8] 83% | [4]; at 50.0 µM 88.9% | [5]; [8] 94% | [5]; at 50.0 µM 87.3% | [6]; [8] 95% | [6]; at 50.0 µM 86.2%

CCCCc1ccc2c(c1)Nc1cc3ccccc3cc1N2
inactive: [1]; [7] -3% | [1]; [8] 55% | [2]; [7] 1% | [2]; [8] 26% | [2]; at 50.0 µM 44.5% | [3]; [7] 0% | [3]; [8] 56% | [3]; at 50.0 µM 54.9% | [4]; [7] -13% | [4]; [8] 30% | [4]; at 50.0 µM 33.4% | [5]; [7] 6% | [6]; [7] 7% | [6]; [8] 59%
active: [1]; at 50.0 µM 86.3% | [5]; [8] 81% | [5]; at 50.0 µM 77.8% | [6]; at 50.0 µM 95%

CN(C)CCCNc1cc(/C=C/c2ccc([N+](=O)[O-])cc2)nc2ccccc12
inactive: [1]; [7] -6% | [2]; [7] -3% | [2]; [8] 38% | [2]; at 50.0 µM 68.5% | [3]; [7] -2% | [3]; [8] 60% | [4]; [7] -4% | [4]; [8] 64% | [4]; at 50.0 µM 39.1% | [5]; [7] -6% | [5]; [8] 45% | [5]; at 50.0 µM 60.9% | [6]; [7] -3% | [6]; [8] 56%
active: [1]; [8] 70% | [1]; at 50.0 µM 80.8% | [3]; at 50.0 µM 86.3% | [6]; at 50.0 µM 91.1%
